High-throughput results: PubChem BioAssay, several laboratories
PostGolgi yeast: growth inhibition of a yeast mutant, post-Golgi transport screen; post-Golgi transport phenotypic cell assay; 98,000 compounds, 0.9% hits; inhibition, % at 10 µM;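 further: yeast cells grown in 1536-well plates; yeast grown about 18 h at 30C before absorbance read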
CYP2C9 inhib: blocks human cytochrome P450 2C9. 96,000 compounds, 20% hits. CYP2C9 Supersomes, luciferin-H conversion, luminescence. inhibition, % at 5 µM. AID 777;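 active means blocking of liver enzyme CYP2C9 beyond about 50% at 5 µM, limit read from the data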
CYP2C9 act: activators of human CYP2C9. activation factor at 5 µM. P11712. 96,000 compounds, 1.4% hits. recombinant CYP2C9, luciferin-H conversion, luminescence; active compounds read high; factor 1 = untreated enzyme, 0 = blocked;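 active means activation factor of 2 or more for CYP2C9 at a 5 µM dose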
CYP2C19 act: cytochrome P450 2C19 (human) activation. AID 1025. activation factor at 5 µM. recombinant CYP2C19, luciferin-H EGE luminescence; active compounds read high; 0 = fully inhibited enzyme, 1 = untreated enzyme. P33261. 96,000 tested, under 10 active;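 active means activation factor of at least 2 at 5 µM in the primary screen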
Target sequence (P33261 whole entry, looked up): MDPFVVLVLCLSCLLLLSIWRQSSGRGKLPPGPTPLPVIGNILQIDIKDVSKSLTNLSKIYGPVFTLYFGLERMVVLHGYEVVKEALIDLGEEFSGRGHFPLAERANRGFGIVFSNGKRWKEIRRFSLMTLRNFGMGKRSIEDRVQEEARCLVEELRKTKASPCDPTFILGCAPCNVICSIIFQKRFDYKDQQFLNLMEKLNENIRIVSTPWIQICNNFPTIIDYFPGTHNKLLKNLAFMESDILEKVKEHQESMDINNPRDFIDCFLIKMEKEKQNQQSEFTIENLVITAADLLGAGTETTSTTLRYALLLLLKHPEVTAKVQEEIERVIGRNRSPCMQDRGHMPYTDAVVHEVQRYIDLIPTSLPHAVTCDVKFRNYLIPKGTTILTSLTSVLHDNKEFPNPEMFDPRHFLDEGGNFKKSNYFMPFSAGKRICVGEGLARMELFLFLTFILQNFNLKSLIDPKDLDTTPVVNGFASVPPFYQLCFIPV
CYP2C19 inhib: inhibitors of human CYP2C19 | P33261 | CYP2C19 Supersomes, luciferin-H EGE luminescence, 30 min | inhibition, % at 5 µM | 96,000 compounds, 21% hits;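 active means CYP2C19 inhibition above a set limit at 5 µM in the primary screen, cut at about 50% in these data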
PostGolgi ctrl: inhibits growth of the yeast control strain. efflux-deficient yeast background strain, growth absorbance A615, 16 h. inhibition, % at 10 µM. 98,000 compounds, 5% hits
Hits are given with their value; - = inactive; . = no result given. Sampled rows, rich in hits. Any-hit rate of the full collection: about 32%. Unless noted, no stated cut-off is given here; in the data, active means inhibition above about 30%; inactive means the rest.

SMILES | PostGolgi yeast | CYP2C9 inhib | CYP2C9 act | CYP2C19 act | CYP2C19 inhib | PostGolgi ctrl
O=C(Nc1cnn(Cc2ccc(Cl)cc2)c1)c1cnccn1 | - | 62 | - | - | - | -
CC(=O)N1CCN(S(=O)(=O)c2ccccc2)C1c1ccccc1 (stereo not given) | - | - | - | - | - | -
CCOc1ccc(C(Nc2ccc(C)cc2)P2(=O)OCCCO2)cc1 (stereo not given) | - | - | - | - | - | -
Cc1cccnc1Nc1nc(-c2ccc(O)cc2O)cs1 | - | - | - | - | - | 59
Cc1cc(NC(=O)c2cccc(S(=O)(=O)N3CCOCC3)c2)c2ccccc2n1 | - | - | - | - | - | -
Cn1c(=O)c2cc(S(=O)(=O)Nc3ccc4c(c3)OCO4)ccc2n(C)c1=O | - | 85.0 | - | - | 84.4 | -
Cn1cccc1Cc1nnc(SCC(=O)Nc2ccc(F)cc2)n1CCc1ccccc1 | - | - | - | - | - | -
COc1ccccc1NC(=O)c1ccc(COc2ccccc2OC)o1 | - | - | 2.8 | - | 58 | -
Cc1c(C(=O)NC(C)CN2CCCCC2)oc2ccccc12 (stereo not given) | - | - | - | - | - | -
CCOC(=O)C1C(=O)C=C(C)C(C(=O)OCC)C1c1ccc(OC)cc1 (stereo not given) | - | - | - | - | 73 | -
CCn1c(SCC(=O)N2CCCc3ccccc32)nc2cccnc21 | - | - | - | - | - | -
COc1ccc(N/C(=C(/C(Cl)=C(Cl)Cl)[N+](=O)[O-])n2nnc3ccccc32)cc1 | - | 55 | - | - | - | -
Cc1ccc(-c2ccc(/C=N\NC(=O)C3C(=O)NCC3c3ccccc3)o2)cc1Cl (stereo not given) | - | 50 | - | - | - | -
O=C(Nc1ccc2c(c1)CCC2)c1ccc(Br)o1 | - | - | - | - | 76 | -
CCN(CC)S(=O)(=O)N1CCC(C(=O)NCC2COc3ccccc3O2)CC1 (stereo not given) | - | . | . | . | . | -
Cc1cnn(-c2cc(Oc3ccccc3)ncn2)c1 | - | - | - | - | - | -
CC(=O)NCCn1c(SCC(=O)OCc2ccccc2)nc2ccccc2c1=O | - | 52 | - | - | 86 | -
COc1cccc(C2=CC(c3ccc(C)cc3)n3ncnc3N2)c1 (stereo not given) | - | - | - | - | - | -
CCc1nc(NCCCCCO)c2nnn(Cc3ccccc3F)c2n1 | - | 56 | - | - | - | -
CCCNS(=O)(=O)c1ccc(OCC(=O)NCc2ccco2)cc1 | - | - | - | - | - | -
C=CCNCCCCOc1ccc(C)cc1[N+](=O)[O-] | - | - | - | - | - | -
CCCCc1nc(NCCNC(=O)c2ccco2)c(C#N)c2c1CSC(C)(C)C2 | - | 93 | - | - | 68 | 100
Cc1oc(-c2cccs2)nc1CS(=O)CC(=O)NC1CCCCCC1 (stereo not given) | - | - | - | - | - | -
Cc1cccc(C)c1OCC(=O)Nc1cccc(-c2nnc(-c3ccccc3)o2)c1 | - | 89.8 | - | - | 54.7 | -
Cc1cccc(NC(=O)c2snc3c(=O)[nH]cnc23)c1 | - | 51.7 | - | - | - | -
SMILES | PostGolgi yeast | CYP2C9 inhib | CYP2C9 act | CYP2C19 act | CYP2C19 inhib | PostGolgi ctrl
OC(Cn1cncn1)(c1ccccc1)c1ccccc1 | 103 | 76 | - | - | 51 | 91
Cc1cc(S(=O)(=O)NC(C)C)ccc1OCC(=O)N1CCOCC1 | - | - | - | - | - | -
c1ccc(NC2=Nc3ccccc3CS2)cc1 | - | - | - | - | - | -
CCOc1ccccc1OCCCOc1ccc(C)cc1Cl | - | - | - | - | - | -
O=C1c2ccsc2SCCN1Cc1c(Cl)cccc1Cl | - | 89 | - | - | 97 | -
CCOC(=O)c1nn(-c2ccccc2)c(-c2ccccc2)c1C(=O)c1ccccc1 | - | 59 | - | - | - | -
CCC(=O)N(CCO)Cc1cc2ccc(C)c(C)c2[nH]c1=O | 32.7 | - | - | - | - | -
COc1ccc(CCNC(=O)CN2CCN(c3cccc(C(F)(F)F)c3)CC2)cc1 | - | 76 | - | - | 76 | -
CCOc1cc(CNc2ccc3c(c2)CCC3)ccc1O | - | 77.4 | - | - | 90.8 | -
CCOC(=O)C1CCCN(C(=O)Nc2ccccc2)C1 (stereo not given) | - | - | - | - | - | -
Cc1ccc(S(=O)(=O)N2CCOCC2)cc1C(=O)OCC(=O)Nc1ccc2c(c1)OCO2 | - | 52.6 | - | - | - | -
CCOC(=O)c1ccccc1NC(=O)c1ccc(F)cc1 | - | - | - | - | - | -
CCC(C(=O)NC1CCCC1)N(C(=O)Cn1nnc(-c2ccc(OC)c(OC)c2)n1)C1CCCCC1 (stereo not given) | - | 52 | - | - | 72 | -
Cc1ccc(Cn2nnc3c(=O)[nH]c(C4CCN(S(=O)(=O)c5ccc(F)cc5)CC4)nc32)cc1 | - | . | . | . | . | -
CN1CCN(CCCNC(=O)c2cn(C3CCCCC3)c(=O)c3c2c2ccccc2n3C)CC1 | - | - | - | - | - | -
CCOC(=O)c1c(C)[nH]c(C)c1C(=O)CSc1nnc(-c2ccncc2)n1C | - | 63 | - | - | 98 | -
COCCNC(=O)COC(=O)c1[nH]c(C)c(C(C)=O)c1C | - | - | - | - | - | -
COCCCNC(=O)CCn1c(=O)c2ccccc2n(CC(=O)Nc2ccccc2C)c1=O | - | - | - | - | - | -
CCOC(=O)c1c(NC(=O)CSc2nnc(-c3ccccc3)o2)sc(C(C)=O)c1C | - | 75 | - | - | - | -
CCOc1ccc2nc(NC(=O)COC)sc2c1 | - | - | - | - | - | -
O=C1NC(Cc2c[nH]c3ccccc23)C(=O)N1CCOc1ccccc1 (stereo not given) | - | 57 | - | - | 82 | -
COc1ccc(C(=O)NCC(=O)n2nc(C)cc2C)cc1OC | - | - | 2 | - | - | -
Cc1ccc(CS(=O)(=O)CCC(=O)NCc2cccs2)cc1 | - | - | - | - | - | -
Cc1ccc(OCc2nc(C#N)c(NCCCn3ccnc3)o2)cc1 | - | 90.7 | - | - | 99.1 | -
CNCc1ccccc1Sc1ccc(OC)cc1 | - | - | - | - | 65.3 | -
COc1ccc(OC)c(NC(=O)c2cc(-c3ccc(C)cc3O)n[nH]2)c1 | - | - | 2.9 | - | - | -
COC(=O)C(C)(C(=O)OC)c1ccc([N+](=O)[O-])cn1 | - | - | - | - | - | -
C=C(C)c1cccc(C(C)(C)NC(=O)N2CCN(CC)CC2)c1 | - | . | . | . | . | -
O=C(CN1CCN(S(=O)(=O)c2ccccc2)CC1)NC(=O)NC1CCCCC1 | - | 74.5 | - | - | 54.9 | -
CSc1ccc(CNc2cccc3ccccc23)cc1 | - | - | - | - | 98.4 | -
